# Laboratory results reported in ChEMBL document CHEMBL1157539, “Thousands of chemical starting points for antimalarial lead identification” (Nature, 2010).
# Columns and labels:
# Assay type in all cases: functional
# Plasmodium falciparum [1] = assay: GSK_TCMDC: Inhibition of Plasmodium falciparum 3D7 in whole red blood cells, using parasite LDH activity as an index of growth. Test compounds present at 2uM
# Plasmodium falciparum [2] = assay: GSK_TCMDC: Inhibition of Plasmodium falciparum Dd2 in whole red blood cells, using parasite LDH activity as an index of growth. Test compounds present at 2uM
# HepG2 = assay: GSK_TCMDC: Percent inhibition of human HepG2 cell line. Test compounds present at 10uM.
smiles,measurement,setting,value
CN1CCC(C(=O)N(Cc2ccc(-c3ccc(CNCCc4ccccc4)cn3)cc2)C2CCN(Cc3ccccc3)CC2)CC1.O=C(O)C(F)(F)F,Inhibition,Plasmodium falciparum [1],100%
same,Inhibition,Plasmodium falciparum [2],99%
same,Inhibition,HepG2,24%
CCOc1cc(C)ccc1C1CCN(CCCCNC(=O)c2cnc(-c3ccc(C(F)(F)F)cc3)[nH]2)CC1,Inhibition,Plasmodium falciparum [1],95%
same,Inhibition,Plasmodium falciparum [2],97%
same,Inhibition,HepG2,16%
CCOC(=O)c1c(SCc2cccc(F)c2F)[nH]c2ccccc2c1=O,Inhibition,Plasmodium falciparum [1],98%
same,Inhibition,Plasmodium falciparum [2],95%
same,Inhibition,HepG2,1%
COc1ccc(Cc2cnc3nc(N)nc(N)c3c2C)cc1.Cl,Inhibition,Plasmodium falciparum [1],90%
same,Inhibition,Plasmodium falciparum [2],96%
same,Inhibition,HepG2,65%
Oc1cccc(/C=N/Nc2ccnc3cc(Cl)ccc23)c1,Inhibition,Plasmodium falciparum [1],100%
same,Inhibition,Plasmodium falciparum [2],95%
same,Inhibition,HepG2,0%
Cc1c(Cn2ncc(N3CC(C)NC(C)C3)c(Cl)c2=O)cccc1NC(=O)Nc1ccc(-c2ccccc2)cc1.O=C(O)C(F)(F)F (stereo not given),Inhibition,Plasmodium falciparum [1],97%
same,Inhibition,Plasmodium falciparum [2],35%
same,Inhibition,HepG2,97%
Br.CC1(C)NC(N)=NC(=N)N1OCCCOc1cc(Cl)ccc1Cl,Inhibition,Plasmodium falciparum [1],96%
same,Inhibition,Plasmodium falciparum [2],96%
same,Inhibition,HepG2,64%
CN(C)CC1CCCN1Cc1ccccc1-c1cnn(C)c(=O)c1Oc1ccc(F)cc1.O=C(O)C(F)(F)F (stereo not given),Inhibition,Plasmodium falciparum [1],91%
same,Inhibition,Plasmodium falciparum [2],19%
same,Inhibition,HepG2,29%
COc1ccc(NC(=O)/C=C/c2ccccc2Cl)cc1OCCN1CCC(c2nc3ccccc3[nH]2)CC1.Cl,Inhibition,Plasmodium falciparum [1],92%
same,Inhibition,Plasmodium falciparum [2],16%
same,Inhibition,HepG2,35%
Cc1cccc(NC(=S)NC2CCN(CCCCCNC(=O)/C=C/c3ccc(Cl)c(Cl)c3)CC2)c1,Inhibition,Plasmodium falciparum [1],97%
same,Inhibition,Plasmodium falciparum [2],19%
same,Inhibition,HepG2,14%
